Hits are enriched below; roughly 1.8% of the tested compounds scored in any of these assays.
APP transl inh – APP translation inhibition; SH-SY5Y APP 5'UTR-luciferase reporter, luminescence; inhibition, % at 2 µM; 0.82% of 190,000 active; AID 1285;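 active = inhibition above a set limit, derived from the sample mean plus 3 SD, cut at about 45% in these data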
KLF5 inh – kruppel-like factor 5 inhibition | DLD-1 KLF5 promoter-luciferase reporter, luminescence | inhibition, % at 5 µM | 0.23% of 290,000 active | AID 1700;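 active = inhibition above a per-plate limit of that plate's mean compound inhibition plus 3 SD, cut at about 60% in these data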;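 also: 0% = DMSO wells and 100% = LY294002 at 200 µM; higher means less KLF5 promoter-driven luciferase light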
BaF3 parental – reduces parental Ba/F3 cell viability, JAK2V617F counter-screen. CellTiter-Glo ATP luminescence. 1.1% of 220,000 active. inhibition, % at 5.6 µM;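 active = inhibition above a per-campaign cutoff, the mean inhibition of all tested compounds plus 3 SD, cut at about 27% in these data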;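 also: 0% = DMSO wells and 100% = JAK Inhibitor I control wells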
Ba/F3 V617F tox – loss of viability in JAK2V617F-driven Ba/F3 cells; 1.1% of 220,000 active; Ba/F3 EpoR-JAK2V617F viability, ATP luminescence; inhibition, % at 5.6 µM; AID 1446;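 active = inhibition above the campaign mean plus 3 SD over all tested compounds, cut at about 24% in these data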;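 also: cytokine-independent growth of Ba/F3 cells driven by EpoR plus mutant JAK2; 0% = DMSO-treated cells and 100% = JAK inhibitor I control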
IEC-6 tox-1 – counter-screen for KLF5 inhibitors: cytotoxicity in IEC-6 cells | IEC-6 cytotoxicity, luminescence viability | inhibition, % at 5 µM | 0.78% of 290,000 active;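 also: 0% = plate median of test compound wells and 100% = cytotoxic reference compound wells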
BaF3 parental 2 – reduces parental Ba/F3 viability, JAK2V617F counter-screen; shares compounds with Ba/F3 V617F tox; CellTiter-Glo luminescence; cells kept alive by added IL-3; inhibition, % at 5.6 µM; 31% of 580 active;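 active = cell growth inhibition above the hit limit set in the earlier mutant JAK2 cell screen, cut at about 27% in these data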;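 also: plate controls were DMSO-treated cells for no effect and JAK Inhibitor I control wells for full effect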
JAK2V617F confrm – confirmation: loss of viability in JAK2V617F-dependent Ba/F3 cells; shares compounds with Ba/F3 V617F tox; 66% of 580 active; Ba/F3 EpoR-JAK2V617F viability, CellTiter-Glo luminescence; inhibition, % at 5.6 µM;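 active = mean inhibition above the hit cutoff derived in the earlier primary screen, cut at about 25% in these data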;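 also: 0% = DMSO-treated cells and 100% = JAK inhibitor I control wells; higher means lower luminescence from reduced cell ATP and viability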
KLF5 confirm – confirmation of KLF5 inhibitors; DLD-1 KLF5 promoter firefly luciferase reporter, luminescence; shares compounds with KLF5 inh; inhibition, % at 4 µM; 79% of 610 active;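 active = inhibition above a set limit taken from the earlier primary screen, cut at about 63% in these data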;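 also: 0% = DMSO wells and 100% = LY294002 at 200 µM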
IEC-6 tox-2 – kills rat IEC-6 cells in KLF5 counter-screen | shares compounds with KLF5 inh | IEC-6 rat intestinal cells, viability luminescence | inhibition, % at 4 µM | 56% of 610 active; in the data active = inhibition above about 23%;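 also: cells exposed to compounds for 48 hours before viability read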
IEC-6 tox confirm – confirmation of cytotoxic compounds in rat IEC-6 intestinal epithelial cells | shares compounds with IEC-6 tox-1 | IEC-6 rat intestinal epithelial viability, luminescence | 63% of 1,900 active | inhibition, % at 5 µM;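 also: 0% = vehicle and 100% = reference cytotoxic drug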
* = called active by the depositor; nt = no result given. Rule as the data show it, unless noted: active = inhibition above about 22%; inactive = the rest.

SMILES | APP transl inh | KLF5 inh | BaF3 parental | Ba/F3 V617F tox | IEC-6 tox-1 | others
Cc1ccc(/C=C2/Sc3ccc(C(=O)N4CCC5(CC4)OCCO5)cc3NC2=O)cc1 | nt | 29.8 | nt | nt | 2.4
COc1cc(CN2CCN(c3cc(C)ccc3C)CC2)ccc1O | -25.9 | -5.4 | 49.6* | 35.3* | 10.0
C[C@H]1CCC/C=C/C2C[C@H](O)CC2[C@H](O)/C=C/C(=O)O1 (some centres undefined) | 91.4* | 101.2* | 5.8 | 37.9* | 99.2* | BaF3 parental 2=107.5*;JAK2V617F confrm=78.2*;KLF5 confirm=110.0*;IEC-6 tox-2=101.9*;IEC-6 tox confirm=101.5*
Cc1[nH]c2c(C(F)(F)F)cccc2c1CCN | 47.6* | 0.3 | 10.8 | 4.0 | 6.4
COc1ccc(Cc2nccc3cc(OC)c(OC)cc23)cc1OC | 2.5 | -1.1 | 27.5* | 11.4 | 14.9
C/C1=C\[C@@H](C)C/C=C/[C@H]2[C@@H]3O[C@]3(C)[C@@H](C)[C@H]3[C@H](Cc4c[nH]c5ccccc45)NC(=O)[C@]32C(=O)/C=C/C(=O)[C@@H]1O | 83.8* | -7.2 | 63.0* | 65.2* | 90.6* | IEC-6 tox confirm=66.3*
Oc1cccc(/C=N/NP(=S)(c2ccccc2)c2ccccc2)c1 | nt | -6.2 | -0.5 | -4.5 | -7.4
COc1ccccc1-n1c(-c2ccccc2)nc2ccccc2c1=O | nt | -44.9 | nt | nt | -0.7
CC(C)(C)n1c(O)c(C=Nc2ccc3c(c2)CCC3)c(=O)[nH]c1=O | 2.9 | -30.2 | 63.0* | -2.9 | 0.0
O=C(c1ccccc1)C(CN1CCCC1)c1ccccc1 (centres undefined) | 92.1* | 6.9 | -0.3 | 1.1 | 5.3
c1ccc2[nH]c(CCNC3CCCCC3)nc2c1 | -1.7 | -11.0 | 1.4 | 49.3* | -5.5 | BaF3 parental 2=-1.2;JAK2V617F confrm=-1.7
O=c1[nH]c(=O)n(CCc2ccccc2)c(O)c1C=NC1CC1 | nt | -28.7 | -2.2 | 1.8 | -5.8
CC1=CC2/C=C(\C)CCC(O)C(O)/C=C/C(=O)C23C(=O)NC(CC(C)C)C3C1C (centres undefined) | 45.1* | -11.0 | 49.2* | 88.8* | 38.7* | IEC-6 tox confirm=29.3*
COc1ccc(CN2C(=O)NC(=O)/C(=C/c3ccc([N+](=O)[O-])o3)C2=O)cc1 | -2.1 | 3.7 | 3.7 | 2.2 | -0.1
COc1ccc(-n2nc(C(=O)NCC(=O)N3CCC4(CC3)OCCO4)c3ccccc3c2=O)cc1Cl | nt | -45.1 | nt | nt | -2.4
CN(C)c1ccc(/C=C/c2cc[n+](C)c3ccccc23)cc1 | -4.8 | 31.9 | 82.0* | 101.0* | 28.2* | IEC-6 tox confirm=21.4
CC1N=C(c2ccccc2Cl)c2cc(Br)ccc2NC1=O (centres undefined) | nt | -2.0 | nt | nt | 1.2
O=C(/C=C/c1c[nH]c2ccccc12)c1c(O)n(CCc2ccccc2)c(=O)[nH]c1=O | nt | 15.7 | 34.5* | -1.0 | 0.6
CCCCCSc1cc(OC)c(CCN)cc1OC | 55.1* | 35.1 | 9.8 | 7.6 | 12.1
CCOC(=O)c1c(C=O)c2ccccc2n1Cc1ccccc1 | nt | -41.4 | nt | nt | -0.9
C[n+]1c(-c2ccccc2)cc(CCCCc2cc(-c3ccccc3)[n+](C)c(-c3ccccc3)c2)cc1-c1ccccc1 | -11.9 | -4.3 | 5.3 | 1.2 | -11.0
CN(C)c1ccc(/C=C/[N+](=O)[O-])cc1 | -14.7 | -7.3 | 7.3 | 0.6 | -8.9
C[C@H]1CCC[C@@H](O)CCC/C=C/c2cc(O)cc(O)c2C(=O)O1 | 3.1 | -1.6 | 3.9 | 2.6 | 3.9
C[N+]1=C(/C=C/Nc2ccccc2)C(C)(C)c2ccccc21 | -16.1 | -6.8 | 61.3* | 59.2* | 4.6
Cc1ccc(-n2c(O)c(/C=N/N3CCCCC3c3cccnc3)c(=O)[nH]c2=S)cc1 (centres undefined) | -10.6 | -16.3 | 4.6 | -5.7 | -1.7
SMILES | APP transl inh | KLF5 inh | BaF3 parental | Ba/F3 V617F tox | IEC-6 tox-1 | others
C[N+]12CCC(CC1)C(=C(c1ccccc1)c1ccccc1)C2 | 1.2 | -17.8 | 23.5 | 5.1 | -4.8
O=C1CC(c2ccccc2)CC(O)=C1C=NCCN1CCN(C(=O)Cc2ccccc2)CC1 (centres undefined) | -8.0 | -19.7 | 27.6* | 3.5 | 4.7
COC(=O)CCCNC(=O)CN1CC(c2ccccc2)CC1=O (centres undefined) | -10.3 | -58.8 | 4.7 | 3.5 | 7.7
Cc1ccc(N2C(=O)NC(=O)/C(=C\C=C\c3ccco3)C2=O)cc1 | nt | -30.6 | 0.4 | 2.1 | -4.1
NC(N)=N/N=C/c1ccc(N2CCOCC2)cc1 | 4.4 | 4.1 | 71.5* | 58.2* | 3.5
Cc1cccc(OP(=O)(NCc2ccccc2)Oc2cccc(C)c2)c1 | 12.4 | -0.6 | 6.4 | 3.3 | 4.8
CC1(C)C[C@H]2C=C(C=O)[C@]3(C=O)C[C@]3(C)[C@H]2C1 | 95.7* | 16.3 | 5.5 | 62.7* | 1.4 | BaF3 parental 2=102.5*;JAK2V617F confrm=99.9*
CCOC(=O)c1ccc2c(c1)n(Cc1ccccc1)c(C)[n+]2CC | -41.1 | -20.5 | 27.4* | 18.2 | -5.3
COc1ccc(NC(=O)c2cn(CCC#N)nc2-c2cccc([N+](=O)[O-])c2)cc1 | nt | -35.2 | -2.3 | 3.8 | 4.6
O=C(O)c1[nH]c(=O)[nH]c(=O)c1F | nt | 7.1 | 4.6 | 64.0* | -0.9 | BaF3 parental 2=20.1;JAK2V617F confrm=67.2*
Cc1c(C(=O)N2CCC3(CC2)OCCO3)oc2ccc(S(=O)(=O)N3CCCCC3)cc12 | -9.1 | -11.3 | 6.8 | 3.5 | 6.2
O=C(C(=O)N1CCOCC1)c1cn(Cc2ccccc2F)c2ccccc12 | nt | -3.9 | nt | nt | -7.3
C=CCN1C(=O)NC(=O)/C(=C/C=C/c2ccccc2)C1=O | 73.8* | -10.4 | 10.1 | 4.5 | -2.4
COc1ccc(NC(=O)c2cn(CCC#N)nc2-c2cccc(Br)c2)cc1 | nt | -23.7 | nt | nt | 0.1
Cc1[nH]c2ccc(OCc3ccccc3)cc2c1CCN | nt | -21.6 | nt | nt | 4.0
O=C(Nc1ccccc1)N1CCC2(CC1)OCCO2 | -17.3 | -22.7 | 6.4 | 30.1* | -0.3 | BaF3 parental 2=-7.3;JAK2V617F confrm=-10.3
CC1CCC(C(C)C)C(OC(=O)Cn2c(COc3ccccc3)[n+](C)c3ccccc32)C1 (centres undefined) | nt | -1.7 | 100.9* | 98.7* | -6.6
CC[N+]12CCC(CC1)C(=C(c1ccccc1)c1ccccc1)C2 | -6.5 | 14.6 | 28.6* | 8.5 | -1.2
COc1ccc(-c2csc(NC(=O)COC(=O)Cc3ccccc3)n2)cc1OC | 10.4 | -13.3 | 6.7 | -0.4 | -1.2
CC(=O)O[C@H]1CC[C@@]2(C)[C@H](C1)C(=O)C[C@H]1[C@@H]3CC[C@@H]4[C@@H](CN5C[C@@H](C)CC[C@H]5[C@@]4(C)O)[C@@H]3C[C@@H]12 | nt | -14.7 | nt | nt | -4.3
C/C(=C\c1ccc(N(C)C)cc1)[N+](=O)[O-] | 32.0 | -6.2 | -1.4 | 31.6* | -3.4 | BaF3 parental 2=-3.2;JAK2V617F confrm=74.0*
COc1ccc(Oc2cc(NC(=O)c3nn(C)cc3[N+](=O)[O-])cc([N+](=O)[O-])c2)cc1 | 94.6* | -25.8 | 42.1* | 62.9* | 15.0
Cc1[nH]c2ccccc2c1C(=O)CN1CC=C(c2ccccc2)CC1 | 0.3 | -12.0 | 4.0 | 0.1 | -4.3

High-throughput results (PubChem)
